Bioassay records from PubChem.
CYP2C19 inh – human CYP2C19 inhibition; P33261; hit rate 21% among 96,000; CYP2C19 Supersomes, luciferin-H EGE luminescence, 30 min; inhibition, % at 5 µM;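 active means CYP2C19 inhibition above a set limit at 5 µM in the primary screen, cut at about 50% in these data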
Target sequence (P33261 whole entry, looked up): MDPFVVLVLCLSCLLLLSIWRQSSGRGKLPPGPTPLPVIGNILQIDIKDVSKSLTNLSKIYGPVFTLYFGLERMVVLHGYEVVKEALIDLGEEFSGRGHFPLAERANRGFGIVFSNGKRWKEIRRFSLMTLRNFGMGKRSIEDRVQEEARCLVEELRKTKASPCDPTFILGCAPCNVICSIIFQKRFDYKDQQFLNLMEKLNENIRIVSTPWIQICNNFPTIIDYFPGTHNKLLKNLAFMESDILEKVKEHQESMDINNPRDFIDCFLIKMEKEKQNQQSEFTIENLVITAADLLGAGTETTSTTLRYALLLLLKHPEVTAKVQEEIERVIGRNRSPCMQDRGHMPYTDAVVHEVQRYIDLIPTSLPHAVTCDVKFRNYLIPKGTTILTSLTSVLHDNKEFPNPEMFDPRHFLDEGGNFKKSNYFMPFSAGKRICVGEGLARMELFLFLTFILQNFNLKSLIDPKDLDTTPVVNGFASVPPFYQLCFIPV
CYP2C9 inhib – inhibitors of human CYP2C9; P11712; hit rate 20% among 96,000; inhibition, % at 5 µM; CYP2C9 Supersomes, luciferin-H conversion, luminescence;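 active means blocking of liver enzyme CYP2C9 beyond about 50% at 5 µM, limit read from the data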
Measles CPE – protection of cells from measles virus; AID 841; protection (pct of control), % at 4 µM; hit rate 1.5% among 140,000; Measles virus-infected cells, CPE protection, absorbance; in the data active means protection mostly above about 24%, no sharp cut-off; inactive means mostly below about 26%
CYP2C9 act – CYP2C9 (human) activation | P11712 | recombinant CYP2C9, luciferin-H conversion, luminescence; hits give high values; factor 1 = untreated enzyme, 0 = blocked | activation factor at 5 µM | hit rate 1.4% among 96,000;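 active means activation factor of 2 or more for CYP2C9 at a 5 µM dose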
CYP2C19 activ – increases human CYP2C19 enzyme activity; P33261; recombinant CYP2C19, luciferin-H EGE luminescence; hits give high values; 0 = fully inhibited enzyme, 1 = untreated enzyme; activation factor at 5 µM; 96,000 tested, under 10 active; AID 1025;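 active means activation factor of at least 2 at 5 µM in the primary screen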
Numbers stand for hits; . = inactive; / = not tested or not shown. Most compounds without a hit are left out; they make up all but 22% or so of the library.

SMILES | CYP2C19 inh | CYP2C9 inhib | Measles CPE | CYP2C9 act | CYP2C19 activ
OCc1nc2ccccc2n1CC(O)COc1ccccc1 (configuration not stated) | . | . | 29.2 | . | .
COc1ccccc1-n1c(C)cc(SC)c(C(C)=O)c1=S | . | . | . | . | .
O=C(O)CSC1CC(=O)N(c2cccc(Cl)c2)C1=O (configuration not stated) | . | . | . | . | .
COc1ccc(CNC(=O)C2CCCN(S(=O)(=O)c3cc(C)ccc3OC)C2)cc1 (configuration not stated) | . | . | . | . | .
CCOC(=O)c1c(C)c(C)n(Cc2cccc(OC)c2OC)c1C | / | / | . | / | /
CC(C)CNC(=O)c1cccc(NC(=O)c2ccco2)c1 | . | . | 21.9 | . | .
O=C(COC(=O)Cc1ccsc1)NCC12CC3CC(CC(C3)C1)C2 | 58.9 | . | . | . | .
Cc1occc1C(=O)NNC(=S)Nc1cccc([N+](=O)[O-])c1 | . | . | . | . | .
O=C(NCc1ccco1)c1cccc(NC(=O)c2ccco2)c1 | . | 82.4 | . | . | .
Cc1cc(C)n(-c2nc(C)nc3sc4c(c23)CCC(C)C4)n1 (configuration not stated) | . | . | . | . | .
CC1CC(C)(C)NC(=S)N1CCCC(=O)N1CCN(c2ccc(F)cc2)CC1 (configuration not stated) | / | / | . | / | /
Cc1ccccc1C(=O)NC(=S)Nc1ccccc1C(F)(F)F | . | . | . | . | .
Cn1c(/C=C/N2CCOCC2)c(C(=O)c2ccc(Br)cc2)c(=O)n(C)c1=O | . | . | . | . | .
CCOC(=O)c1c(NC(=O)C2c3ccccc3Oc3ccccc32)sc(C(N)=O)c1C | . | 78.4 | . | . | .
COc1ccccc1NC(=O)N(Cc1ccco1)Cc1cc2ccc(C)c(C)c2[nH]c1=O | . | 64 | . | . | .
C=CCc1cccc2cc(C(=O)OCC(=O)c3ccccc3)c(=O)oc12 | . | . | . | 2.9 | .
COc1ccc(C2C(C#N)=C(N)N(c3cccnc3)C3=C2C(=O)CC(C)(C)C3)cc1OC (configuration not stated) | / | / | . | / | /
CCCN(Cc1cc2cc(OC)ccc2[nH]c1=O)C(=O)c1ccncc1 | 67.6 | . | . | . | .
CC1CCC(NC(=O)c2ccc(NC(=O)c3ccc(=O)[nH]c3)cc2)CC1 (configuration not stated) | / | / | . | / | /
c1ccc2c(c1)oc1c(N3CCN(Cc4ccc5c(c4)OCO5)CC3)ncnc12 | 82 | 86 | . | . | .
C/C(=N\NS(=O)(=O)c1ccc(C)c([N+](=O)[O-])c1)c1cc2ccccc2o1 | . | . | . | . | .
CC1=C(C(=O)N2CCc3ccccc32)C2(CCC(C)CC2)OC1=O (configuration not stated) | . | . | . | . | .
N#Cc1nc(Cc2cccc3ccccc23)oc1N1CCCCC1 | . | . | . | . | .
CCOC(=O)N1CCN(CC(O)c2ccc3cc[nH]c3c2)CC1 (configuration not stated) | 96 | . | . | . | .
O=S(=O)(c1ccc(Br)s1)N1CCN(c2ccccn2)CC1 | 99 | 98 | . | . | .
SMILES | CYP2C19 inh | CYP2C9 inhib | Measles CPE | CYP2C9 act | CYP2C19 activ
CCN(CC)S(=O)(=O)c1cc(OC)c(Cl)cc1Cl | 97.3 | . | . | 3 | .
CCOC(=O)Cc1c(C)nc2c(-c3cccc(Br)c3)c[nH]n2c1=O | . | 74 | . | . | .
C=CCn1c(SCC(=O)c2[nH]c(C)c(C(C)=O)c2C)nnc1-c1ccncc1 | 86 | . | . | . | .
Cc1c(NC(=O)CSc2ccc(Cl)cc2)cccc1-c1nc2ncccc2o1 | . | 91.9 | . | . | .
CCNS(=O)(=O)c1cc(OC)c(Cl)cc1OC | / | / | . | / | /
O=S1(=O)CCC(NC(=S)NCCNC(=S)NC2CCS(=O)(=O)C2)C1 (configuration not stated) | / | / | 28 | / | /
CCCCCC(=O)Nc1ccc(N2CCN(C(=O)c3ccccc3)CC2)cc1 | . | 54.1 | . | . | .
CC(C)C1N=C2c3ccccc3N=C(SCc3cc(=O)n4cc(Cl)ccc4n3)N2C1=O (configuration not stated) | . | 54.6 | . | . | .
Cc1cc(C)n(-c2ncnc3sc4c(c23)CC(C)CC4)n1 (configuration not stated) | 88 | . | . | . | .
COC(=O)CSC1=C(C#N)C(c2cccc(F)c2)CC(=O)N1 (configuration not stated) | . | . | . | . | .
c1ccc(CCn2nnnc2C(c2cccs2)N2CCN(Cc3ccc4c(c3)OCO4)CC2)cc1 (configuration not stated) | 55.8 | 52.2 | . | . | .
COc1cccc(NC(=O)CCCOc2cc(=O)n(C)c3ccccc23)c1 | 64.3 | . | . | . | .
O=C(CN1CCOCC1)Nc1ccccc1C(=O)O | . | . | . | . | .
O=C(COC(=O)c1ccccc1NS(=O)(=O)c1cccs1)NCC12CC3CC(CC(C3)C1)C2 | / | / | . | / | /
COc1cc(C(=O)Nc2ccc(C(C)=O)cc2)c(Br)c(OC)c1OC | / | / | . | / | /
CCOC(=O)c1cnn(-c2c(Cc3ccccc3)c(C)nc3c(-c4ccccc4)c(C)nn23)c1N | . | . | . | . | .
Cn1c(=O)c2c(ncn2CC(=O)Nc2cc(Cl)c(Cl)cc2Cl)n(C)c1=O | . | . | / | . | .
